Unmarked numbers belong to inactive results. The source made the active and inactive calls. No stated cut-off is given here; in the data, active means fold change permeability below about 0.7 or above about 1.3; inactive means in between.
Test: modulators of brain endothelial barrier permeability, primary screen, cell-based, FITC-avidin fluorescence, HTS (AID 1963498); further: test concentration not given here
Conditions: actives lie on both sides

Structure (SMILES) | fold change permeability
O=C(c1ccc(Br)cc1)N1CC2C3CCC(O3)C2C1 (centres undefined) | 1.2
CN(C)CCCN1c2ccccc2Sc2ccc(C(F)(F)F)cc21 | 1.2
N#Cc1c(N2C[C@@H]3NCCO[C@H]3C2)c(F)cc2c(=O)c(C(=O)O)cn(C3CC3)c12 | 0.9
CN1CCC(=C2c3ccccc3CCn3c(C=O)cnc32)CC1 | 1
CC(C)NCC(O)c1ccc(NS(C)(=O)=O)cc1 (centres undefined) | 0.7 (active)
CC1=C(/C=C/C(C)=C/C=C/C(C)=C/C(=O)O)C(C)(C)CCC1 | 1.3 (active)
CC#C[C@]1(O)CC[C@H]2[C@@H]3CCC4=CC(=O)CCC4=C3[C@@H](c3ccc(N(C)C)cc3)C[C@@]21C | 0.8
NC[C@@H]1O[C@H](O[C@H]2[C@@H](O)[C@H](O[C@@H]3[C@@H](O)[C@H](N)C[C@H](N)[C@H]3O[C@H]3O[C@H](CO)[C@@H](O)[C@H](O)[C@H]3N)O[C@@H]2CO)[C@H](N)[C@@H](O)[C@@H]1O | 1
CCOC(=O)C1=C[C@@H](OC(CC)CC)[C@H](NC(C)=O)[C@@H](N)C1 | 0.8
NC(=Nc1ccccc1)NC(=O)c1nc(Cl)c(N)nc1N | 1.2
N#CC(C#N)=C(N)/C(C#N)=C/c1cc(O)c(O)c(O)c1 | 1.7 (active)
N#C/C(=C\c1ccc(-c2cc(Cl)ccc2Cl)o1)C(=O)Nc1cccc2ncccc12 | 2.1 (active)
O=C(O)c1cc(=O)c2ccccc2[nH]1 | 1.6 (active)
C[N+](C)(C)CCO | 1
O=C(O)Cc1ccc(O)c(O)c1 | 1
CN(C)c1nc(N(C)C)nc(N(C)C)n1 | 1.1
Cn1cc(C(=O)OCC2CCN(CCNS(C)(=O)=O)CC2)c2ccccc21 | 1
O=C(OCCN1CCOCC1)C1(c2ccccc2)CCCCC1 | 1
COc1cc2nc(N3CCN(C(=O)c4ccco4)CC3)nc(N)c2cc1OC | 1
COc1ccc2c(c1)c(CC(=O)O)c(C)n2C(=O)c1ccc(Cl)cc1 | 1.7 (active)

Structure (SMILES) | fold change permeability
O=c1[nH]c2ccccc2n1CCN1CCN(c2cccc(C(F)(F)F)c2)CC1 | 1.5 (active)
CCC(=O)Nc1cccc(Oc2nc(Nc3ccc(N4CCN(C)CC4)cc3OC)ncc2Cl)c1 | 1.2
CC1(C)CO[C@@H](CC(=O)O)CN1 | 1.2
CCCCCCCCCCCCCCCCCCOC[C@H](COP(=O)([O-])OCC[N+](C)(C)C)OC | 1.5 (active)
CC(C)(C)c1ccc(C(O)CCCN2CCC(C(O)(c3ccccc3)c3ccccc3)CC2)cc1 (centres undefined) | 1.4 (active)
CCCCCCNc1nc(NC2CCN(C)CC2)c2cc(OC)c(OC)cc2n1 | 1
CO/N=C(\C(=O)N[C@@H]1C(=O)N2C(C(=O)O)=C(COC(C)=O)CS[C@H]12)c1csc(N)n1 (stereo in doubt) | 0.8
C[C@]12C=CC(=O)C=C1CC[C@@H]1C2=CC[C@]2(C)[C@@H](C(=O)CN3CCN(c4cc(N5CCCC5)nc(N5CCCC5)n4)CC3)CC[C@@H]12 | 1.4 (active)
CCCN(CCC)C(=O)C(CCC(=O)O)NC(=O)c1ccccc1 (centres undefined) | 0.7 (active)
O=c1c(O)c(-c2ccc(O)cc2O)oc2cc(O)cc(O)c12 | 0.7 (active)
NC(=O)N1c2ccccc2C=Cc2ccccc21 | 1.1
COc1cc(-c2cc(-c3ccc(N4CCNCC4)cc3)cnc2C)cc(OC)c1OC | 1.2
COc1cccc(OC)c1OCCNCC1CSc2ccccc2O1 (centres undefined) | 1.1
COCCNC(=O)COc1ccc(OCCNC[C@H](O)COc2ccccc2)cc1 | 1
C[n+]1ccccc1CC(=O)c1ccc(Br)cc1 | 0.9
C[N+](C)(C)CCCCCC[N+](C)(C)C | 1
CC1(C)CCC2=C(O1)c1ccccc1C(=O)C2=O | 1.8 (active)
CCOC(=O)C1=C[C@]2(CC)CCCN3CCc4c(n1c1ccccc41)[C@@H]32 | 1.8 (active)
CC(C)(C)NCC(O)c1ccc(O)c(CO)c1 (centres undefined) | 0.9

— PubChem BioAssay
